This excerpt belongs to a sample that is enriched for hits.
ALOX12 inh – ALOX12 (human) lipoxygenase inhibition; P18054; purified 12hLO, xylenol orange hydroperoxide absorbance; Potency, µM (highest dose often 108 µM), most hits filed as inhibitors; 1.1% of 580,000 active; AID 1671190
Target sequence (P18054 whole entry, looked up): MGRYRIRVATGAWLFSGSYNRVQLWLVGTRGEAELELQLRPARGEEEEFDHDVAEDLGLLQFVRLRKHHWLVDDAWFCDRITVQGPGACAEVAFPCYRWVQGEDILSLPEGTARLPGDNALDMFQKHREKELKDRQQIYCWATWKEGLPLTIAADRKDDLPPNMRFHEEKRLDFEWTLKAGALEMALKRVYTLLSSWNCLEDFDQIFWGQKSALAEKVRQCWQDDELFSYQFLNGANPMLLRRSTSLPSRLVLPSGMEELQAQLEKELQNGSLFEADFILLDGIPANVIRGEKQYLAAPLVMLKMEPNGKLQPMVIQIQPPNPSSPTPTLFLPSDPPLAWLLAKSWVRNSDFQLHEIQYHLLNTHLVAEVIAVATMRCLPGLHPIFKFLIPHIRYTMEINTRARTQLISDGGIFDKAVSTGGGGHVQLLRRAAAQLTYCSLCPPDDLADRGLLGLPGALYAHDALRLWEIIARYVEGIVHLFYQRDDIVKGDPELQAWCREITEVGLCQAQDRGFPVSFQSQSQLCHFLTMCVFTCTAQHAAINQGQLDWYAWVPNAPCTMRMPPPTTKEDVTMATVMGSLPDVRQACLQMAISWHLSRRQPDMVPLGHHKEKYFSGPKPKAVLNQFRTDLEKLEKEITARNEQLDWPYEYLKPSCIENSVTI
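Purified human 12hLO (150 nM final) in 25 mM Hepes, 0.01% Triton X-100, pH 7.0 was preincubated 15 min at room temperature with compound. Then 40 uM arachidonic acid was added, 30 min. Hydroperoxide was read by Fe-XO absorbance ratio 573/405 nm.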
DT40 TDP1 no CPT – qHTS for Inhibitors of human tyrosyl-DNA phosphodiesterase 1 (TDP1): qHTS in cells in absence of CPT. DT40 Tdp1-/- hTDP1 cells, no CPT, ATP luminescence, 48 h. Potency, µM (highest dose often 46.2 µM), hits mostly inhibitors. 15% of 420,000 active. AID 686978, 2013; also: nearly all actives have a fitted effect of over 55% in size
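Growth of hTDP1-complemented DT40 Tdp1-knockout cells is measured by ATP luminescence after at least 48 hr compound exposure at 37 °C, with DMSO substituting for the 20 nM CPT used in the parallel screen.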
HT1080 IDH1KD tx – HT-1080 IDH1 knockdown cell toxicity (counter line); HT-1080 IDH1 knockdown viability, ATP luminescence, 48 h; Potency, µM (titrated, usually from 46.1 µM), hits mostly cytotoxic; 2% of 360,000 active; AID 686971
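Knockdown cells (IDH1KD HT-1080) received compounds 2 h after plating at 750 cells/well and were kept 48 h at 37 °C in 5% FBS RPMI. A CellTiter-Glo luminescence read gave % activity for curve fitting.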
TDP1 cell CPT – growth inhibition of DT40 Tdp1-/-;hTDP1 cells with camptothecin (screen for TDP1 inhibitors); chicken DT40 Tdp1-/-;hTDP1 cells + 20 nM CPT, ATP luminescence, 48 h; Potency, µM (doses to about 46.2 µM), hits mostly inhibitors; 12% of 420,000 active; also: nearly all actives have a fitted effect of over 55% in size
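Chicken DT40 Tdp1-/- cells complemented with human TDP1, 400 cells/well, exposed to compounds plus 20 nM camptothecin for at least 48 h at 37 C; viability read as ATP content by CellTiter-Glo luminescence.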
HT1080NT lethal – kills 2HG-producing HT-1080-NT fibrosarcoma cells | HT-1080-NT fibrosarcoma viability, CellTiter-Glo ATP luminescence, 48 h | AID 686970 | Potency, µM (series often up to 46.1 µM), usual class: cytotoxic | 1.6% of 360,000 active;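 also: NT is the 2HG producing partner of a matched IDH1 knockdown line; nearly all actives have a fitted effect of over 55% in size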
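HT-1080-NT; 750 cells/well; 5% FBS RPMI; 48 h compound, 37 degrees C; CellTiter-Glo luminescence; curve fitting and curve-class assignment.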
IL-1B inflam inh – inflammasome signaling inhibition, IL-1 beta readout; 4.7% of 360,000 active; THP-1 LPS/ATP IL-1B secretion, AlphaLISA, 16 h; stronger effect = lower value; activity change, % at 57.5 µM; AID 743279; in the data active = activity change below about -50%; inconclusive = mostly about -30% to -49%
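Secreted IL-1B measured by AlphaLISA bead assay after 16 h compound exposure of THP-1 cells; compounds (final up to 57.5 uM) added 1 h before LPS (250 ng/mL) and ATP (1.25 mM) stimulation; lower signal means less secretion.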
A number is an active result; – = inactive; ? = inconclusive; · = no result shown; [ ] = another dose, or the depositor's remark. Unless noted, calls follow the shape of the dose curve; as a rule, active = well fitted curve in the direction sought with a large enough effect; inconclusive = small, poorly fitted or top-dose-only effect, or another doubt; inactive = no such curve, though single readings can be large; an effect the other way counts as inactive or inconclusive.

SMILES	ALOX12 inh	DT40 TDP1 no CPT	HT1080 IDH1KD tx	TDP1 cell CPT	HT1080NT lethal	IL-1B inflam inh
CC(=O)Nc1ccccc1-c1nc2ccccc2n(C(C)C(=O)Nc2ccccc2C(F)(F)F)c1=O (stereo not given)	–	?	·	–	·	·
OC(Cc1ccccc1Br)c1ncc(-c2ccc(Cl)cc2)[nH]1 (stereo not given)	?	?	21µM	?	?	–
O=S(=O)(NCc1ccccc1Cn1cccn1)N1CCCCC1	–	·	·	·	·	·
O=C1/C(=C/c2ccncc2)SC(=S)N1Nc1ccccc1	–	?	5.8µM	?	?	·
CCc1nc2ccc(C(=O)N3CCN(c4ccc([N+](=O)[O-])cc4)CC3)cc2nc1CC	–	?	–	16µM	?	?
CCN(C(=O)CN1C(=O)/C(=C/c2ccccc2F)SC1=S)C1CCS(=O)(=O)C1 (stereo not given)	–	?	–	?	–	–
COC(=O)c1sc(NC(=O)c2c(C)noc2C)nc1C	·	–	–	–	–	–
Cc1ccc(C(c2nnnn2C(C)(C)C)N(Cc2ccco2)Cc2cccs2)cc1 (stereo not given)	–	?	–	?	–	–
O=C(NCc1cccs1)C1Cc2c(-c3ccc(Cl)cc3)ccnc2O1 (stereo not given)	–	1.8µM	2.1µM	1.5µM	?	–
CCn1c(NCc2c[nH]c3ccccc23)nc2ccccc21	?	?	–	?	?	?
CC(C)(C)OC(=O)C[C@H]1C/C=C\C[C@@H](CC(=O)N(CCO)Cc2ccccc2)C(=O)NC[C@@H](c2ccccc2)OC1=O	–	18µM	–	?	–	–
O=C(c1ccccc1)N1CCC(Oc2cccc(F)c2)(C(=O)O)CC1	–	·	·	·	·	·
O=C(CN1CCN(c2ccc(O)cc2)CC1)Nc1cc([N+](=O)[O-])ccc1Cl	–	21µM	–	21µM	–	–
Cc1nc(-c2ccc(OC(F)(F)F)cc2)sc1C(=O)N1CCOCC1	–	·	·	·	·	·
O=C(CN1C(=O)c2ccccc2S1(=O)=O)Nc1ncc(Cl)cc1Cl	?	–	–	–	–[9.24 µM]	–
Cc1c(C)n(CCCN2CCOCC2)c2ncn3nc(-c4ccc(F)cc4)nc3c12	–	·	·	·	·	·
O=C(OCCOc1cccc(Cl)c1)c1cc(=O)c2ccccc2o1	–	·	·	·	·	·
CCOC(=O)/C(Sc1nc(-c2ccccc2)cc(-c2ccccc2)c1C#N)=C(\C)O	–	29µM	–	–	–	–
COc1ccc(Br)cc1CN(C)CC(=O)NCc1ccc(F)cc1	?	18µM	–	?	–	?
O=C1c2ccccc2NC(c2ccccc2)N1Cc1ccco1 (stereo not given)	?	–	–	–	–	–
CC(C)CC1Nc2ncnc(N3CCOCC3)c2N(Cc2ccccc2)C1=O (stereo not given)	?	–	–	–	–	–
Cc1cc(C)c(C(=O)C(C)OC(=O)Cc2n[nH]c(=O)c3ccccc23)cc1C (stereo not given)	?	?	–	–	–	–
CC(C)C(NC(=O)CSc1ccc2c(c1)OCCO2)c1ccc2c(c1)OCCCO2 (stereo not given)	–	·	·	·	·	·
COc1cccc(Cn2c3ccc(NC(=O)Cc4cc(OC)ccc4OC)cc3c(=O)n2C)c1	–	21µM	?	12µM	?	-78
C=CC[C@@H](CC(=O)NCCO)C(=O)NC[C@H](OC(=O)[C@@H](CC=C)Cc1ccc(F)cc1)c1ccccc1	–	11.6µM	–	14.6µM	–	–
SMILES	ALOX12 inh	DT40 TDP1 no CPT	HT1080 IDH1KD tx	TDP1 cell CPT	HT1080NT lethal	IL-1B inflam inh
Cc1ccc(NS(=O)(=O)c2ccc(-c3cnc(C4CC4)o3)cc2)c(C)c1	–	1µM	0.82µM	1.5µM	?	–
COc1ccc(S(=O)(=O)N2CCOC23CCN(S(=O)(=O)c2ccc(F)cc2C)CC3)cc1	–	23µM	–	?	–	–
O=C1c2ccccc2CSc2c(O)cccc21	–	–	–	?	–	-64
O=C(Nc1nc(-c2cccc(Br)c2)cs1)Oc1ccccc1	–	–	–	–	–	–
CC(C)CN(C(=O)CN1C(=O)NC(c2ccccc2)(c2ccccc2)C1=O)C1CCS(=O)(=O)C1 (stereo not given)	–	–	–	–	–	–
CCc1ccccc1N1CC(c2nc3ccccc3n2CC(C)C)CC1=O (stereo not given)	–	21µM	·	15µM	·	·
CC(C)Cc1cn(CC2CCCN(C(=O)NC3CCCCCC3)C2)nn1 (stereo not given)	–	·	·	·	·	·
O=C(Nc1ccc(-c2csc(-c3ccccc3)n2)cc1)c1ccccc1Cl	–	?	–	21µM	–	–
CCOC(=O)c1c(C)[nH]c(C(=O)COc2ccc3c(C)cc(=O)oc3c2)c1C	–	·	·	·	·	·
Cc1ccc(NC(=O)c2ncc(Cl)c(Cl)c2Cl)cc1C	–	?	–	?	–	–
COCn1c(=O)c2c(nc(SC3=NCCS3)n2Cc2ccccc2C)n(COC)c1=O	–	?	–	23.1µM	–	–
COC(=O)Cn1cnc2sc(C)c(S(=O)(=O)N3CCN(c4ccccc4OC)CC3)c2c1=O	–	–	–	–	–	–
COC(=O)c1ccc(N2C(c3cc(OC)cc(OC)c3)=Cc3ccc(-c4ccc(C(N)=O)cc4)cc3C2CC(=O)C2CC2)cc1 (stereo not given)	–	18.4µM	–	?	–	–
COc1cccc(CCC(=O)N2CCC3(CC2)NC(=O)N(c2cccc(F)c2)N3)c1	5.6µM	·	·	·	·	·
CCOc1ccc(C(=O)Nc2cccc(-c3nc4ccccc4o3)c2C)cc1[N+](=O)[O-]	–	·	·	·	·	·
O=C1CCCN2N=C(SCC(=O)Nc3ccccc3C(F)(F)F)SC2=N1	–	–	–	–	–	–
Nc1nc(Nc2ccc(S(N)(=O)=O)cc2)nn1C(=O)c1c(F)cccc1F	–	·	·	·	·	·
COc1ccc(NC(=O)CSc2nc(-c3cc(OC)c(OC)c(OC)c3)[nH]c2-c2ccc(F)cc2)cc1	–	23µM	·	?	·	·
CC(C)(C)Nc1ncnc2sc(-c3ccccc3)cc12	–	23µM	–	26µM	–	–
CCN1c2cc(C(=O)N3CCC(C(N)=O)CC3)ccc2C(=O)N2CCCCCC21 (stereo not given)	–	·	·	·	·	·
Cc1ccc2nc(-c3ccccc3)c(Cc3cccc(F)c3)n2c1	?	21µM	?	?	?	–
Cc1ccc(S(=O)(=O)Nc2ccc(N(C)S(=O)(=O)c3ccc(C)cc3)cc2)cc1	–	?	?	–	–	–
COc1ccc(C(=O)/C=C2/c3ccccc3CC(C)(C)N2C)cc1	–	5.2µM	6.3µM	5.2µM	6.3µM	–
Cc1cc(N2C(=O)C(O)=C(C(=O)c3ccc(C)o3)C2c2cccc(Oc3ccccc3)c2)no1 (stereo not given)	?	23µM	–	?	–	–
